# Data from PubChem BioAssay (NCATS).
# Inconclusive results are not listed. Active and inactive are the calls of the source. Calls follow the shape of the dose curve; as a rule, active = well fitted cell-killing curve with a large enough effect; inconclusive = small, poorly fitted or top-dose-only effect, or effect the other way; inactive = no such curve, though single readings can be large or run the other way.
# Experiment: Viability qHTS for spleen associated tyrosine kinase inhibitor (SYKi) drug resistant MV4-11 cells (AID 1963824); also: nearly all actives have a fitted effect of over 35% in size
# Conditions: SYKi-resistant MV4-11 viability, CellTiter-Glo, 72 h; series mostly up to 45 µM; viability, % of control: at the top concentration
# How it was run: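 SYK inhibitor-resistant MV4-11 AML cells, 500 per well, added to predispensed compounds and incubated 72 hr at 37 C, 5% CO2. Viability measured by CellTiter-Glo luminescence after 10 min at room temperature.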
# Potency is read from the fitted curve at half-maximal effect.
Structure (SMILES),Potency,"viability, % of control"
CC(C)C[C@@H]1NC(=O)[C@@H]2C[C@@]34C[C@@H]5[C@@]6(C)CCCC(C)(C)C6CC[C@@]5(C)N(c5ccccc53)[C@H]4N2C1=O (some centres undefined),0.448 µM (active),–
CCNC1(C(N)=O)CN(c2nc(C)nc3c(-c4ccc(Cl)cc4)c(-c4ccccc4Cl)nn23)C1,16.4 µM (active),–
CC1CCC2C(C)(C)C(O)CCC2(C)C12Cc1c(O)cc3c(c1O2)CN(C(CCC(N)=O)C(=O)O)C3=O (centres undefined),–,79.1% [at 17.3 µM] (inactive)
Cc1c(C(=O)Nc2ccc(Oc3ccnc4[nH]cc(-c5ccccc5)c34)c(F)c2)c(=O)n(-c2ccc(F)cc2)n1C,0.0206 µM (active),–
Nc1cccc(CNC(=O)c2ccc(Oc3ccc(OCc4cccc(F)c4)cc3)nc2)c1,16.4 µM (active),–
CC1CCC2(NC1)OC1C(=O)C3C4CCC5CC(O[C@@H]6O[C@H](CO)[C@@H](O)[C@H](O)[C@H]6O[C@@H]6O[C@@H](C)[C@H](O)[C@@H](O)[C@H]6O)CCC5(C)C4CCC3(C)C1C2C (some centres undefined),–,70.6% [at 17.3 µM] (inactive)
CC(C)(C)c1ccc(CN2CCN(C(c3ccccc3)c3ccc(Cl)cc3)CC2)cc1 (centres undefined),23.1 µM (active),–
COc1ccc(F)cc1-c1cc(NC(=O)[C@@H]2CCCNC2)ncc1Cl,0.103 µM (active),–
CC(=O)OC1C(C)C2C(OC3OC(CO)C(O)C(O)C3O)OC=C(C(=O)O)C2C1OC(=O)c1ccccc1 (centres undefined),–,110% [at 17.3 µM] (inactive)
